The campaign covered roughly 52,000 compounds. About 1,700 (3.3%) were called active. No stated cut-off is given here; in the data, active means survival mostly below about 52% (no sharp cut-off); inactive means mostly above about 56%. Only a selection was taken, and actives are over-represented in it overall.

In this assay the test system is Wild type. The experiment in a line: growth inhibition of S. aureus wild type versus tarO mutant, primary screen, teichoic acid synthesis inhibitors, RN4220, OD600 (AID 463173). As to conditions: S. aureus RN4220 wild type/DeltatarO growth, OD600, 18 h, stronger effect = lower value, screened at 18.75 µg/mL (by protocol).
As to `Cc1ccc(CNC(=O)CSCc2ccc(F)cc2)cc1`, the survival was 101% (inactive). Turning to `Cc1ccc2ccc3cc(C(=O)N4CCN(c5ccccc5)CC4)nc3c2[nH]1`, the survival was 128% (inactive). For `O=C(NCC1CCN(Cc2ccccc2F)CC1)Nc1ccc(F)c(Cl)c1` the value was 73% (inactive); for `COc1ccc(OC)c2sc(N3CCN(C(=O)C4CC4)CC3)nc12`, -6% (active); for `COc1cc(NC(=O)N2CCN(c3cc(-c4noc(C)n4)ccc3C)CC2)cc(OC)c1OC`, 14% (active). For `CC(C)c1ccc2occ(CC(=O)Nc3ccccc3Cl)c2c1` the value was 81% (inactive). For `COc1ccc2cc(CNc3ccc(C)cc3)c(=O)n(CC(=O)Nc3cccc(Cl)c3C)c2c1` the value was 73% (inactive); for `O=C(Nc1nc2nc(-c3ccccc3)cc(=O)n2[nH]1)c1ccc(Cl)cc1`, 88% (inactive); for `CCC(=O)Oc1c(Sc2ccc(C)cc2)c(C)nn1-c1ccccc1`, 55% (inactive). As to `CCN(CC)S(=O)(=O)c1ccc(C(=O)NCCSc2c(-c3ccc(OC)cc3)[nH]c3ccccc23)cc1`, the survival is 124% (inactive). For `Oc1ccc(-c2nnc(SCc3ccc(Cl)cc3)o2)cc1` the value was 112% (inactive); for `CC(C)c1ccc(Nc2c(-c3ccccn3)nc3ccccn23)cc1`, -21% (active). For `CCn1c(=O)cc(SCC(=O)NCc2ccc(F)cc2Cl)c2ccccc21`, the survival is 91% (inactive). As for `Cc1ccc(Nc2c(-c3ccc(C)o3)nc3cccc(C)n23)cc1`, the figure is 21% (active). For `Cc1ccc(-n2ncc3c(Nc4cccc(C)c4C)ncnc32)cc1` the value was 78% (inactive). As for `CCCCN(CCCNC(=O)c1c(C)oc2nc[nH]c(=O)c12)Cc1ccccc1`, the figure is 71% (inactive).

As for `Cc1ccc2oc(=O)n(CCNC(=O)Nc3ccc(Cl)cc3)c2c1`, the survival is 79% (inactive). As for `CS(=O)(=O)N1CCN(C(=O)c2ccccc2)CC1`, the figure is 110% (inactive); as for `CCCCCN1C(C(=O)c2ccccc2)=C(OC(=O)CC)c2ccccc2S1(=O)=O`, -4% (active); as for `Cc1nc2ccc(S(=O)(=O)N(CC(=O)Nc3ccc(F)cc3F)Cc3ccccc3)cc2s1`, 88% (inactive). For `CSc1nc2sc3c(c2c(=O)n1-c1ccccc1)CCC(C(C)(C)C)C3` (stereo not drawn) the value was 12% (active); for `COc1ccc(CCNc2nccn(-c3ccc(C)c(C)c3)c2=O)cc1OC`, 83% (inactive).

Turning to `CCOc1ccccc1CNCCNC(=O)c1nonc1N`, the survival is 128% (inactive). As to `Cc1ccc2nc(NCc3ccccc3Cl)c3nnnn3c2c1`, the survival is 94% (inactive). For `CCc1ccc(-n2c(=O)c3c(C)c(C(=O)N(C)C)sc3n(Cc3cccc(C)c3)c2=O)cc1` the value was 80% (inactive). As for `COc1cc(OC)cc(C(=O)Nc2ccccc2-c2nc3ccccc3s2)c1`, the figure is 41% (inactive); as for `COc1ccc(C)c2sc(N3CCN(C(=O)c4cccc(F)c4)CC3)nc12`, 133% (inactive). As for `Cc1ccc(NC(=O)CN2C(=O)c3ccccc3Sc3ccc(C(=O)N4CCCC4)cc32)cc1`, the survival is 64% (inactive). As for `CCOc1cc(CNC(=O)C(NS(=O)(=O)c2cccs2)C(C)C)cc(OCC)c1OCC` (stereo not drawn), the figure is 65% (inactive); as for `COc1ccc(C(=O)Nc2ccccc2-c2nc(-c3ccc(OC)cc3)no2)cc1`, 89% (inactive). As to `O=C(Nc1ccccc1F)C(Cc1ccccc1)n1cccc1` (stereo not drawn), the survival was 85% (inactive). As to `COc1ccc2[nH]c(=O)c(CN(C(=O)c3cccc(Cl)c3)c3ccccc3OC)cc2c1`, the survival was 81% (inactive). For `COc1ccccc1C(=O)NCCSc1c(C)[nH]c2ccccc12` the value was 52% (inactive); for `CCOc1ccc(-n2cc(-c3ccccc3)c3c(NCCc4ccccc4)ncnc32)cc1`, 74% (inactive); for `Cn1c(CNc2cccc(C(F)(F)F)c2)n[nH]c1=S`, 111% (inactive). Regarding `CC(=O)Nc1ccc(S(=O)(=O)N2CCC(Oc3ccc(-n4cnnn4)cc3)CC2)cc1`, the survival was 118% (inactive). As to `CN(C)c1ccc(/C=C/c2nc(-c3ccccc3O)n(-c3ccccc3)n2)cc1`, the survival was 46% (inactive). Regarding `COc1ccc(NC(=O)Cn2c(=O)n(CCCCCC(=O)NCc3ccc4c(c3)OCO4)c(=O)c3sccc32)cc1Cl`, the survival is 89% (inactive). As for `COc1ccccc1C(=O)Nc1c(C(=O)Nc2ccccc2F)oc2ccccc12`, the figure is 2% (active); as for `COC(=O)c1ccc(NC(=O)Cn2nc(C(=O)Nc3ccc(C)cc3)ccc2=O)cc1`, 85% (inactive). As for `COc1cccc(-c2nnc(SCC(=O)N3CCc4ccccc43)o2)c1`, the figure is 69% (inactive); as for `Cc1ccc2nsnc2c1S(=O)(=O)NC(C)(C)C`, 96% (inactive); as for `COC(=O)CCN(C(=O)c1c(C)oc2ncnc(N3CCOCC3)c12)c1ccccc1`, 0% (active). For the molecule `Cn1cc(-c2cc3n(n2)CCC(=O)N3CCCC(=O)NCc2ccccc2)c2ccccc21`, the survival is 76% (inactive). As for `COc1ccc(NC(=O)c2ccco2)cc1NC(=O)C(C)Oc1ccc(Cl)cc1Cl` (stereo not drawn), the figure is 6% (active); as for `Cc1ccccc1CN1CCc2nc(N3CCN(c4ccccn4)CC3)ncc2C1`, 71% (inactive). For `COc1ccc(N2CCN(c3ncnc4c3nc3n4CCCCC3)CC2)cc1` the value was 73% (inactive); for `Cc1ccc(NCc2nc3ccccc3n2CCOc2ccccc2C)cc1`, -20% (active). For `COC(=O)c1c(NC(=O)COc2ccc(C(C)C)cc2)sc2c1CCCC2` the value was 51% (inactive); for `COc1ccc(C(=O)Nc2c(C(=O)c3ccccc3)oc3ccccc23)cc1`, 75% (inactive); for `Cc1ccc(Cl)cc1N1CCN(C(=O)CCCn2c(=O)[nH]c3ccc(Br)cc3c2=O)CC1`, 21% (inactive). Take `O=C(CN1C=NS(=O)(=O)c2ccc(C(F)(F)F)cc21)Nc1cccc(C(F)(F)F)c1`: the survival is 76% (inactive).

With `CCOc1cc(C(=O)Nc2cccc3cccnc23)cc(OCC)c1OCC`, the survival was 23% (inactive). For `COc1ccc(OC)c(NC(=O)c2cc(=O)c3c(C)cc(C)cc3o2)c1` the value was 87% (inactive).

As for `Cc1ccc(OCC(=O)Nc2ccccc2C(=O)OCc2cc(=O)n3c(C)csc3n2)cc1`, the survival was 72% (inactive). For `CCC1CCc2nc3sc(C(=O)Nc4ccc(F)cc4F)c(N)c3cc2C1` (stereo not drawn) the value was 92% (inactive).

Regarding `CC1CCc2onc(C(=O)N3CCN(c4ccccc4)CC3)c2C1` (stereo not drawn), the survival is 121% (inactive). With `Cc1ccc(CSc2cn(CCNC(=O)c3cccs3)c3ccccc23)cc1`, the survival was 62% (inactive). For `Cc1ccc(C)c(N2CCN(c3nc4ccccc4c4nc(-c5cccnc5)nn34)CC2)c1` the value was 82% (inactive); for `COc1ccc(C2C=C(c3ccccc3)Nc3nc(NS(=O)(=O)c4ccc(Cl)cc4)nn32)cc1` (stereo not drawn), 0% (active); for `CCC(C)c1ccc(OCC(=O)Nc2cccc3ccc(C)nc23)cc1` (stereo not drawn), -12% (active). For `Cc1oc2ncnc(N3CCOCC3)c2c1C(=O)NCc1ccc(Cl)cc1` the value was 73% (inactive); for `O=C(NCc1ccccc1)c1ccc2c(c1)nc1n2CCOC1`, 82% (inactive). For `CC1=C(C(=O)Nc2ccccc2)C(c2ccncc2)n2nc(SCc3ccccc3F)nc2N1` (stereo not drawn) the value was 106% (inactive); for `CCOc1ccc(-n2c(SCC(=O)Nc3ccc(F)cc3)nc3c([nH]c4ccccc43)c2=O)cc1`, 88% (inactive).

On to `CC(=O)Nc1cccc(NC(=O)C(=O)NCCc2csc3nc(-c4ccccc4F)nn23)c1`, for which the survival was 57% (inactive). As for `COc1cc(SC)ccc1C(=O)N1CCn2c3c(c4cc(C)ccc42)CCCC31` (stereo not drawn), the figure is 85% (inactive). As for `CCOc1ccc(NC(=O)c2cnn(-c3ccc(C)c(C)c3)c2C2CCN(C(=O)OC(C)(C)C)CC2)cc1`, the figure is 89% (inactive); as for `CN(C(=O)c1c2c(nc3ccccc13)C(=O)N(C1CCCCC1)C2)c1ccc(F)cc1`, -3% (active); as for `Cc1cccc(Cn2c(-c3ccccc3)nc3ccccc32)c1`, 26% (active). Regarding `O=C(CCC(=O)N1CC2CCCN2c2ccccc21)NCc1cccc(Cl)c1` (stereo not drawn), the survival is 10% (active). For `COc1ccc(C)c(N2C(=O)CC(N3CCN(c4ccc(F)cc4)CC3)C2=O)c1` (stereo not drawn) the value was 109% (inactive); for `Cc1ccc(-n2ncc(C(=O)Nc3ccc4c(c3)OCCO4)c2C2CCN(C(=O)OC(C)(C)C)CC2)cc1C`, 82% (inactive). As for `O=C(CCn1ccc2cc(S(=O)(=O)N3CCCC3)ccc21)NCc1cccc(Cl)c1`, the figure is -1% (active); as for `COc1ccc(-c2cc(C(F)(F)F)nc(NCc3ccccc3)n2)cc1OC`, 66% (inactive). For `CCOC(=O)c1cc2occc2n1C(C)C(=O)OCC` (stereo not drawn) the value was 95% (inactive); for `CC1(C)CC2(C=CC(=O)CC2)CCO1` (stereo not drawn), 96% (inactive).

As to `COC(=O)c1ccc(Nc2nc(-c3ccccc3Cl)nc3ccccc23)cc1`, the survival was 36% (inactive). As for `Cc1ccc2[nH]c(CSc3nnc(NC(=O)c4ccccc4C)s3)cc(=O)c2c1`, the figure is 72% (inactive); as for `CCOC(=O)c1cnc2c(Cl)cc(Cl)cc2c1Nc1cc(C(=O)O)ccc1C`, 61% (inactive). Turning to `CCc1cc(=O)[nH]c(SCc2nc(-c3ccc(C(F)(F)F)cc3)no2)n1`, the survival is 0% (active). On to `O=c1cc(-c2ccccc2)nc(SCc2nc(-c3cccc(C(F)(F)F)c3)no2)[nH]1`, for which the survival was 83% (inactive). For the molecule `CN(CCO)Cc1ccc2c(c1)OCO2`, the survival is 121% (inactive). For `COc1cc2c(cc1NC(=O)C(C)Oc1ccccc1)oc1ccccc12` (stereo not drawn) the value was 1% (active); for `O=C(c1[nH]c2ccccc2c1Sc1ccc(Cl)cc1)N1CCCCC1`, 48% (inactive). As for `CCc1ccc(-c2nc3c(c(SCc4ccccc4)n2)Cc2c(CO)cnc(C)c2O3)cc1`, the figure is 89% (inactive); as for `COc1ccc2c(c1)-c1nc(NC(=O)c3cc(Cl)ccc3OC)sc1CC2`, 74% (inactive); as for `CCOC(=O)c1ccccc1NC(=O)c1ccncc1`, 94% (inactive).

The values are drawn from PubChem BioAssay AID463173 (ICCB-Longwood Screening Facility, Harvard Medical School, 2010).
